# Results taken from the supplement of paper PMC12067093, “Discovery and optimisation of a covalent ligand for TRIM25 and its application to targeted protein ubiquitination” (Chemical Science, 2025).
# The full data set covers some 21,000 targets. This sample favours those with the largest changes.
# Molecular target: WDR43_Q15061_158_HIVEWNVQTCK (UniProt Q15061)
# Test: probe-labelled cysteine peptide fold change vs DMSO (competition) (log2 fold change); higher = less target engagement (more negative = stronger competition)
# Conditions: THP-1, incubation time: 4 h
# 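Also: competitive profiling in live THP-1 cells: cysteine peptides tagged with an iodoacetamide desthiobiotin (IA-DTB) probe, intensity after compound treatment relative to DMSO-treated cells.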
# Chain of WDR43_Q15061_158_HIVEWNVQTCK (Q15061 whole entry, looked up): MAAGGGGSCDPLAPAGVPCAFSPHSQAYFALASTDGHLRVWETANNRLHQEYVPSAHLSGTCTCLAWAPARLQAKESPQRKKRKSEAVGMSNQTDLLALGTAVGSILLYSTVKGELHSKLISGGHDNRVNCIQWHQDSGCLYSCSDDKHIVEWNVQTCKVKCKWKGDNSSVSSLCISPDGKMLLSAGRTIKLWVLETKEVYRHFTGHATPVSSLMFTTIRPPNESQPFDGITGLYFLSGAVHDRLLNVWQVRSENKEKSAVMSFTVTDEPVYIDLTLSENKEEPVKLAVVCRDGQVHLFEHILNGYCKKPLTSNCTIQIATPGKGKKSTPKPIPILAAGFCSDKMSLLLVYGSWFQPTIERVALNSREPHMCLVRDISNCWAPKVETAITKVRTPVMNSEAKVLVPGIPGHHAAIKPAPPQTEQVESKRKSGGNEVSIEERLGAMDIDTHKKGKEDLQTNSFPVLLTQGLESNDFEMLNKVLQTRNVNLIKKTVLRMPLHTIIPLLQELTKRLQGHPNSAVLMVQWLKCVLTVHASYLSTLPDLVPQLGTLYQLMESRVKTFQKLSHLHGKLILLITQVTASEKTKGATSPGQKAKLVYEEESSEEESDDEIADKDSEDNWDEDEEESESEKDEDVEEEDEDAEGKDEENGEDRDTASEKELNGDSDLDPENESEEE
smiles,measurement,setting,value
Cc1cc(C(=O)N2CCCN(C(=O)CCl)CC2)ccc1-c1ccccc1 [compound 10],probe-labelled cysteine peptide fold change,10 µM,-0.0124
same,probe-labelled cysteine peptide fold change,50 µM,-0.0233
